system: PLK3; conditions: concentration: 1 μM,replicates: in singlicate; n = 1
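Further: KINOMEscan kinase panel screen.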

Row | SMILES | %Inh
1 | CNC(=O)c1ccccc1Sc1ccc2c(/C=C/c3ccccn3)n[nH]c2c1 | 34%
2 | O=C(NCCNc1ccnc(NCc2ccc(F)cc2)n1)c1cc2ccccc2s1 [GSK1379944] | 0%
3 | CN(C)CCOc1ccc(-c2cc(-c3c[nH]nc3-c3ccccn3)ccn2)cc1 [GW835314] | 0%
4 | Cc1cc(C(=O)Nc2ccc(Oc3ccc4nc(NC(=O)C5CC5)cn4n3)cc2)nn1-c1ccccc1 | 0%
5 | Cc1ccc(-n2nc(C(C)(C)C)cc2NC(=O)Nc2ccc(OCCN3CCOCC3)c3ccccc23)cc1 [GW839464] | 0%
6 | CCN(CC)CCCCNc1ncc2cc(-c3c(Cl)cccc3Cl)c(NC(=O)NC(C)(C)C)nc2n1 | 7%
7 | CCN(CC)CCOc1ccc(Nc2ncc3cc(-c4c(Cl)cccc4Cl)c(=O)n(C)c3n2)cc1 [SB-601273] | 52%
8 | Cc1cc2cn[nH]c2cc1-c1cccc2c(N)c(C(N)=O)nnc12 | 0%
9 | CC(C)Nc1cc(-c2ccc3c(N)n[nH]c3c2)nc(N)n1 [GSK2221681] | 0%
10 | C[C@@H](Oc1cc(-c2cnn(C3CCNCC3)c2)cnc1N)c1c(Cl)ccc(F)c1Cl | 17%
11 | Cl.Cl.Nc1nc(-c2ccc3c(N)n[nH]c3c2)cc(N2CCCC(NC(=O)c3ccccc3)C2)n1 (stereo not shown) [GSK2286775] | 1%
12 | CC(C)N1C(=O)Cc2cc(Nc3ncc(C(F)(F)F)c(NCc4cccc(S(C)(=O)=O)c4)n3)ccc21 | 64%
13 | Cl.Cl.NC[C@H](Cc1ccc(C(F)(F)F)cc1)NC(=O)c1cc(Br)c(-c2ccnc3[nH]ccc23)s1 [GSK1487252] | 0%

Source: paper PMC5540273 (PLoS ONE, 2017)
